A selection: hits, their analogues and other compounds. The true share with any hit is near 17%.
TDP1 cell CPT = qHTS for Inhibitors of human tyrosyl-DNA phosphodiesterase 1 (TDP1): qHTS in cells in presence of CPT. AID 686979, 2013. chicken DT40 Tdp1-/-;hTDP1 cells + 20 nM CPT, ATP luminescence, 48 h. Potency, µM (top dose mostly 46.2 µM), most hits filed as inhibitors. 12% of 420,000 active; note: nearly all actives have a fitted effect of over 55% in size
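Chicken DT40 Tdp1-/- cells stably complemented with human TDP1 were seeded at 400 cells/well in medium containing 20 nM camptothecin, exposed to pin-transferred compounds, and grown at 37 °C for at least 48 hr. Viability was read as ATP luminescence.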
TGFb SMAD3 inh = qHTS for Inhibitors of TGF-b; 1.2% of 410,000 active; HepG2 CAGA-GFP TGF-b/SMAD3 reporter, GFP fluorescence, 18 h; TGF-beta stimulated, 500 pg/mL final; AID 588855, 2011; Potency, µM (doses to about 46.1 µM), hits mostly inhibitors; note: nearly all actives have a fitted effect of over 65% in size
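First, reporter cells (HEPG2 CAGA-GFP) rested 2 h at 37 degrees C. Next, compounds were pinned in and TGF-beta added to 500 pg/mL final. After 18 h, GFP was imaged per cell and summed per well.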
HT1080-NT tox = qHTS for induction of synthetic lethality in tumor cells producing 2HG: qHTS for the HT-1080-NT fibrosarcoma cell line; HT-1080-NT fibrosarcoma viability, CellTiter-Glo ATP luminescence, 48 h; Potency, µM (doses to about 46.1 µM), usual class: cytotoxic; 1.6% of 360,000 active;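 note: NT is the 2HG producing partner of a matched IDH1 knockdown line; nearly all actives have a fitted effect of over 55% in size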
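Toxicity toward the 2HG-producing NT line was scored as %Activity, normalised to DMSO and no-cell wells, from CellTiter-Glo luminescence after 48 hours' treatment.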
HepG2 viability = qHTS for Inhibitors of TGF-b: Cytotox Counterscreen; HepG2 CAGA-GFP viability, ATP luminescence, 18 h; Potency, µM (highest dose often 46.1 µM), hits mostly cytotoxic; 0.76% of 410,000 active; AID 588856, 2011
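HepG2 CAGA-GFP cells (1000/well, DMEM with 1% FBS) received compound, then TGF-beta at 500 pg/mL final, and were incubated 18 hours at 37 degrees C. Viability was read by CellTiter-Glo luminescence. Media-only wells were set as complete cell-killing and DMSO as no toxicity.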
HT1080 IDH1KD tx = qHTS for induction of synthetic lethality in tumor cells producing 2HG: qHTS for the HT-1080-IDH1KD cell line; HT-1080 IDH1 knockdown viability, ATP luminescence, 48 h; Potency, µM (doses to about 46.1 µM), hits mostly cytotoxic; 2% of 360,000 active; AID 686971, 2013
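Knockdown cells (IDH1KD HT-1080) received compounds 2 h after plating at 750 cells/well and were kept 48 h at 37 °C in 5% FBS RPMI. A CellTiter-Glo luminescence read gave % activity for curve fitting.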
TDP1 cell noCPT = qHTS for Inhibitors of human tyrosyl-DNA phosphodiesterase 1 (TDP1): qHTS in cells in absence of CPT; 15% of 420,000 active; AID 686978, 2013; DT40 Tdp1-/- hTDP1 cells, no CPT, ATP luminescence, 48 h; Potency, µM (titrated, usually from 46.2 µM), usual class: inhibitors; note: nearly all actives have a fitted effect of over 55% in size
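Luminescent ATP content (CellTiter-Glo) served as the growth readout. Knockout chicken DT40 cells expressing human TDP1 were exposed to compounds without camptothecin for a minimum 48 hr at 37 °C.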
Hits are given with their value; n = inactive; u = inconclusive; x = no result given; [ ] = dose if it differs, or a comment. Calls come from the whole dose curve; as a rule, active = well fitted curve in the direction sought with a large enough effect; inconclusive = small, poorly fitted or top-dose-only effect, or another doubt; inactive = no such curve, though single readings can be large; an effect the other way counts as inactive or inconclusive.

SMILES	TDP1 cell CPT	TGFb SMAD3 inh	HT1080-NT tox	HepG2 viability	HT1080 IDH1KD tx	TDP1 cell noCPT
CNC(=O)c1sc2ncccc2c1-n1cccc1	n	n	x	n	x	u
CCOc1ccc2nc(C)cc(Nc3cccc([N+](=O)[O-])c3)c2c1	3.3µM	u	n	n	18µM	12µM
CC1=NNC(=O)/C1=C\c1cn(-c2ccccc2)nc1-c1ccccc1	5.8µM	8.9µM	16µM	10µM	13µM	4.1µM
CCCCCCCC/C=C\CCCCCCCC(=O)NCc1ccc(O)c(OC)c1	3.35µM	x	x	x	x	u
COc1ccc(-n2nnnc2S(=O)(=O)CC(=O)N2CCCCC2)cc1	2.59µM	u	20.6µM	12.6µM	20.6µM	1.46µM
CCOc1cc(N2CCOCC2)c(OCC)cc1NC(=O)c1ccc(OC)c(S(=O)(=O)N2CCOCC2)c1	n	n	n	n	n	u
CC1CCCCN1S(=O)(=O)c1ccc(C(=O)Nc2nnc(C3CC3)o2)cc1 (stereo unspecified)	16µM	n	n	n	u	u
O=C(NNC1=C(C(=O)C(F)(F)F)CCC1)c1cccc(O)c1	u	n	u	n	18µM	u
CN(CC(=O)Nc1cccc(F)c1)CC(=O)Nc1cccc(S(=O)(=O)N2CCCCCC2)c1	16µM	u	n	n	n	16µM
C[C@@H]1CN([C@H](C)CO)C(=O)c2c(c3ccccc3n2C)-c2ccccc2CO[C@H]1CN(C)C(=O)NC1CCCCC1	18µM	n	n	n	n	26µM
Cc1ccc(NC(=O)COCC(=O)Nc2ccc(C)cc2)cc1	n	n	n	n	n	n
CCc1ccc(CN2CCC(Oc3ccc(C(=O)N4CCCCC4)cc3)CC2)cc1	u	n	n	n	n	14.6µM
CNc1nc(N)c([N+](=O)[O-])c(NC2CCCCC2)n1	n	n	n	n	n	u
CN(Cc1cn(Cc2ccc(Cl)cc2)nn1)C1CN(Cc2cn(Cc3ccc(Cl)cc3)nn2)S(=O)(=O)C1 (stereo unspecified)	18µM	x	n	x	n	13µM
Cc1ccc(C(=O)Nc2ccccc2N2CCCCC2)o1	26µM	n	n	n	n	u
Cc1ccc(C(C)C)c(OCC(O)CN2CCN(c3ccccc3F)CC2)c1 (stereo unspecified)	u	16µM	x	n	x	u
CCOC(=O)c1c(-c2cccs2)csc1NC(C)=O	n	n	n	n	n	u
CC(CCO)Nc1nc2c(c(=O)n(C)c(=O)n2C)n1Cc1cccc(Br)c1 (stereo unspecified)	11.6µM	n	n	n	n[9.24 µM]	20.6µM
COc1ccc(C(c2c(O)cc(C)n(Cc3ccco3)c2=O)N2CCN(c3ccccc3)CC2)cc1 (stereo unspecified)	n	n	x	n	x	n
O=C(COc1ccc(Cl)cc1)OCCNC12CC3CC(CC(C3)C1)C2	n	x	x	x	x	n
CC1CCN(C(=O)CSc2nnc3c(n2)[nH]c2ccccc23)CC1	n	u	n	n	n	u
O=C(NCc1ccc2c(c1)OCO2)c1ccc(N2C(=O)C3CCCCC3C2=O)cc1 (stereo unspecified)	n	n	n	n	n	n
CCn1c2ccccc2c2cc(CN3CCN(Cc4cc(OC)c(O)c(OC)c4)CC3)ccc21	10µM	u	x	n	x	10µM
CC(=O)[C@]1(O)Cc2c(O)c3c(c(O)c2[C@@H](O[C@H]2C[C@H](N)[C@H](O)[C@H](C)O2)C1)C(=O)c1ccccc1C3=O	0.15µM	n	3.3µM	n	0.33µM	0.0073µM
Cc1ccc(S(=O)(=O)NCC(c2cccnc2)N2CCN(Cc3ccccc3)CC2)cc1 (stereo unspecified)	n	n	n	n	n	n
SMILES	TDP1 cell CPT	TGFb SMAD3 inh	HT1080-NT tox	HepG2 viability	HT1080 IDH1KD tx	TDP1 cell noCPT
CCc1ccc(-c2nn(CC(=O)NC3CCCCC3)c3c2cnc2ccc(C)cc23)cc1	n	n	x	n	x	n
C=CCOc1c(CNn2nnnc2N)cccc1OC	n	n	n	n	n	n
O=S(=O)(O)c1cc(O)c2c(O)c(N=Nc3cc(Cl)ccc3O)c(S(=O)(=O)O)cc2c1	18µM	n	u	n	u	18µM
COc1cc(C)ccc1OCCSc1nc2ccc(NC(=O)c3cccs3)cc2s1	u	n	x	n	x	16.4µM
O=C(Nc1cccc(C(F)(F)F)c1)c1noc2c1CCc1ccccc1-2	10µM	n	x	n	x	u
COc1cc(=O)n2c(c1C(=O)N(C)Cc1nonc1C)CCN(Cc1cccc(Cl)c1)CC2	n[9.04 µM]	x	x	x	x	n
COc1ccc(C(=O)Nc2ccc3nc(N4CCC(C)CC4)cc(C)c3c2)cc1	23µM	n	x	n	x	16µM
CCOc1ccccc1N1CCN(C(=O)c2cc3c(C)cc(C)cc3[nH]2)CC1	u	n	u	n	u	23µM
CCCOC(=O)c1ccc(Nc2nc3ccccc3nc2-n2nc(C)cc2C)cc1	n	n	x	n	x	n
Cc1ccccc1S(=O)(=O)Cc1ccc(C(=O)N2CC(C)CC(C)C2)o1 (stereo unspecified)	u	n	n	n	n	u
CCOC(=O)CSc1nc(N)c2c3c(sc2n1)CCCC3	n	n	n	n	n	n
O=[N+]([O-])c1cccc(/C=N/n2c(C3CCCCC3)n[nH]c2=S)c1	u	n	n	n	n	16.4µM
CCOc1ccc(NC(=O)c2ccccc2C(=O)c2ccccc2)cc1OCC	u	n	n	n	n	u
Oc1cc(CNC2CCCCC2)c(O)cc1CNC1CCCCC1	18µM	n	n	n	n	5.8µM
CC(=O)Nc1ccccc1-c1nc2ccccc2n(CC(=O)Nc2ccc(C)c(Cl)c2)c1=O	n	u	x	n	x	n

Screens (PubChem BioAssay)
